The nature of test [1]: viability loss in pontine glioma line – cell-based, SU-DIPG-XVII, MIPE5.0, CellTiter-Glo, qHTS, dose response (AID 1347060).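 For AC50: cells exposed to compound for 48 hours before viability readout.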 The following applies: CellTiter-Glo ATP luminescence.
The nature of test [2]: viability loss in pontine glioma line – cell-based, SU-DIPG-XIII, MIPE4.0, CellTiter-Glo, qHTS, dose response (AID 1347061; cut-off not given, nearly all actives have AC50 up to about 37 µM;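 note: cells exposed to compound for 48 hours before readout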). The note with it: CellTiter-Glo ATP luminescence. A general note: In ATP-based viability assays light output follows the ATP content of the culture.
Test [3] in a line: viability loss in pontine glioma line – cell-based, SU-DIPG-XXV, MIPE5.0, CellTiter-Glo, qHTS, dose response (AID 1347065).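 Note: cells exposed to compound for 48 hours before ATP readout.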 The note with it: CellTiter-Glo ATP luminescence.
Test [4] is described as follows: growth inhibition of DIPG cells – cell-based, MIPE4.0 library, CellTiter-Glo luminescence, qHTS (AID 1347066; cut-off not given, nearly all actives have AC50 up to about 30 µM;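 note: cells exposed to compound for 48 hours before readout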). The following applies: SU-DIPG-VI viability, CellTiter-Glo ATP luminescence.
Test [5] is described as follows: JHH-DIPG-1 glioma cell viability, MIPE5.0 library, CellTiter-Glo luminescence, qHTS (AID 1347067).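 Note: cells exposed to compound for 48 hours before readout.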 The note with it: JHH-DIPG-1 glioma viability, CellTiter-Glo ATP luminescence.
Test [6] is described as follows: growth inhibition of DIPG cells – cell-based, MIPE5.0 library, qHTS (AID 1347068; cut-off not given, nearly all actives have IC50 up to about 30 µM;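 for IC50: cells exposed to compound for 48 hours before viability readout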). The note with it: SU-DIPG-XXV viability. (In qHTS, concentration-response curves come from the screen itself.)
Test [7] can be described thus: viability loss in pontine glioma line – cell-based, JHH-DIPG-1, MIPE4.0, CellTiter-Glo, qHTS, dose response (AID 1347062; cut-off not given, nearly all actives have AC50 up to about 27 µM). The note with it: JHH-DIPG-1 viability, CellTiter-Glo ATP luminescence.
A short description of test [8]: viability loss in pontine glioma line – cell-based, SU-DIPG-IV, MIPE4.0, CellTiter-Glo, qHTS, dose response (AID 1347063; cut-off not given, nearly all actives have AC50 up to about 30 µM;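 note: compound exposure lasted 48 hours before the viability readout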). The following applies: CellTiter-Glo ATP luminescence.
Test [9] is described as follows: viability loss in pontine glioma line – cell-based, SU-DIPG-XIII, MIPE5.0, CellTiter-Glo, qHTS, dose response (AID 1347064; cut-off not given, nearly all actives have AC50 up to about 23 µM;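 for AC50: cells exposed to compound for 48 hours before the viability read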). The note with it: CellTiter-Glo ATP luminescence.
For test [10], the target named is NAD(+) hydrolase SARM1 (Homo sapiens) (UniProt Q6SZW1). Briefly: blocking NAD cleavage by SARM1 SAM-TIR – cell lysate, NAD-Glo luminescence (AID 1508614;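 active = compound whose remaining NAD level is above about 45 nM, limit read from the data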;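 note: higher remaining NAD means stronger inhibition of SARM1 NADase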). The note with it: SAM-TIR HEK293T lysate NADase, at 1 µM, stronger effect = higher value.
Sequence of NAD(+) hydrolase SARM1 (Homo sapiens) (Q6SZW1 whole entry, looked up): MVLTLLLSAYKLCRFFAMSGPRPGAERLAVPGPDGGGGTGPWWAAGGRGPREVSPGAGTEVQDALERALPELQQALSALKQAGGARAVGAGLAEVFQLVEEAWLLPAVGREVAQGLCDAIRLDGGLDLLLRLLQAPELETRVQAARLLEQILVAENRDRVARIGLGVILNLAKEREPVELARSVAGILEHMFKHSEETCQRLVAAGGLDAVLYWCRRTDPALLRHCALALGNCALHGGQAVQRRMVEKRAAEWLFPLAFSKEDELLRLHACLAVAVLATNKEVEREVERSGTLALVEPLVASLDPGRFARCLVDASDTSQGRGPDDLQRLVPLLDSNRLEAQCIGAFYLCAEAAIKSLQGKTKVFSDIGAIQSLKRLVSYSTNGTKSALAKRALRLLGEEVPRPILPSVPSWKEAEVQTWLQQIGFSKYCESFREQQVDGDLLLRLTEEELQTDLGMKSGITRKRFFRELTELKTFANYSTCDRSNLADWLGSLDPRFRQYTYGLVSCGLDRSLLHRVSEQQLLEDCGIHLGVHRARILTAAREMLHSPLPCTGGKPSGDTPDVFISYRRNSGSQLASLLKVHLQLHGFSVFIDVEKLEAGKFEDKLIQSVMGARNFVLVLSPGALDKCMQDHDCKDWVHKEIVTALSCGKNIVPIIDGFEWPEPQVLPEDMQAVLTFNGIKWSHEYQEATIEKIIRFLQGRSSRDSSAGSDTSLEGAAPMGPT
Test [11] can be described thus: viability loss with induced miR-34 in A549 – imaging, A549 dox-inducible miR-34, nuclei and caspase counts, primary screen (AID 1347080;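 active = compounds whose cell count with miR-34 switched on is under 0.7 times the count with it off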). The note with it: A549 miR-34 inducible, Hoechst nuclei count, 48 h.
A short description of test [12]: MELAS cybrid and Rieske KO viability enhancers – cell-based, MELAS cybrids, Rieske KO mouse fibroblasts, CellTiter-Glo, primary screen (AID 1508586;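 active = mean z-score across replicates of 1.96 or higher in either the MELAS or the Rieske mutant cell line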;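 note: z relative to plate mean and SD of compound and empty wells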). The following applies: low glucose.
Test [13] is described as follows: P. berghei load reduction in hepatocytes – cell-based, HepG2, luciferase luminescence, HepG2 viability, primary screen (AID 624349; in the data active = parasite load remaining mostly below about 12%, no sharp cut-off; inactive = mostly above about 10%;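 note: 100% = mean of DMSO negative control wells on the same plate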). The note with it: P. berghei liver stage in HepG2, luciferase luminescence, concentration not given here; parasite load remaining: stronger effect = lower value; viability: measured here: HepG2 viability without parasites.
A short description of test [14]: signal quenchers or enhancers, Cy5 substrate/SSB – biochemical, NIH Clinical Collection, E. coli SSB, artefact control for HCV NS3 helicase inhibitor project (AID 743268; call rule not given here). The following applies: Cy5-oligo bound E. coli SSB, fluorescence interference.
Test [15] concerns Hepatitis C virus NS3 helicase. Briefly: blockers of NS3h binding to DNA – biochemical, fluorescence polarization, NIH Clinical Collection, primary screen (AID 743270; call rule not given here). The following applies: NS3 helicase binding to Cy5-dT15 DNA, stronger effect = higher value, concentration not given here.
Test [16] addresses Single-stranded DNA-binding protein (Escherichia coli (strain K12)) (UniProt P0AGE0). Briefly: SSB-ssDNA binding inhibitors – biochemical, fluorescence polarization, NIH Clinical Collection, counter-screen for HCV NS3 helicase inhibitor project (AID 743271; in the data active = inhibition above about 28%). The note with it: E. coli SSB-DNA binding, stronger effect = higher value, concentration not given here. (In general: Polarisation of emitted light reports the rotation of a fluorescent probe.)

Test [17] is described as follows: compounds distorting NS3 helicase fluorescence signal – biochemical, NIH Clinical Collection, artefact control for HCV NS3 helicase inhibitor project (AID 743272; call rule not given here;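 note: HCV NS3 helicase with a Cy5 labelled single stranded DNA probe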). The following applies: fluorescence interference counterscreen, HCV NS3 helicase assay; stronger effect = lower value.
Test [18] in a line: galactose survival enhancers in mitochondrial complex I cybrids – cell-based, galactose medium, ATP luminescence, primary screen (AID 1645843;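 active = z-score of at least 1.8 in each of two replicates, scored against plate mean and spread of sample wells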;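 note: positive z means more ATP and so rescue of galactose-driven cybrid death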). The note with it: complex I mutant cybrid cells, 72 h, stronger effect = higher value.
[19] abbreviates: measured here: relative caspase fold change +Dox/-Dox.
Where [20] appears, read: measured here: total cells with miR-34 induction, stronger effect = lower value.
Where [21] appears, read: measured here: total cells without miR-34 induction.
Where [22] appears, read: MELAS cybrid survival, CellTiter-Glo 48 h, stronger effect = higher value.
The mark [23] stands for this setting: Rieske KO mouse fibroblast survival, CellTiter-Glo 72 h.

Where “and” joins values, the source holds several entries; their conditions need not be identical. Identical values can stand only once. Records with an inconclusive call do not appear. Calls of active or inactive are those of the source. Unless noted, no cut-off is given here; in the data, nearly all actives have AC50 up to about 26 µM.

For `Clc1ccccc1C(c1ccccc1)(c1ccccc1)n1cccn1`, the results for the AC50 in test [1], in test [3] and in test [5] were 23.5 µM (active), 33.2 µM (active) and 23.5 µM (active), respectively. The outcome in test [2], in test [4] and in test [6] was inactive.

`C[C@]12CC[C@@H]3c4ccc(OC(=O)N(CCCl)CCCl)cc4CC[C@H]3[C@@H]1CC[C@@H]2OP(=O)(O)O`: the call in test [1], in [2], in test [7], in test [8], in test [9] and in test [3] was inactive. For the same molecule, the outcome in [4], in test [5] and in test [6] was inactive.

As for `C[C@]12CC[C@H]3[C@@H](CC[C@@]45O[C@@H]4C(O)=C(C#N)C[C@]35C)[C@@H]1CC[C@@H]2O`, the values for the AC50 in test [1], in test [9] and in test [3] were 29.5 µM (active), 20.9 µM (active) and 20.9 µM (active), respectively. The molecule was called inactive in test [7], in test [4] and in test [6]. The remaining NAD in test [10] was 10 nM (inactive).

As for `Cc1[nH]ncc1-c1cc2nc([C@@H]3CC4CCN3CC4)[nH]c(=O)c2s1`, the half-maximal activity concentration (AC50) was 18.6 µM (active) in test [1], 16.6 µM (active) in [3] and 14.8 µM (active) in test [5]. Also, the IC50 in test [6] is 23.5 µM (active).

As to `COC(=O)[C@@]12OC[C@]34[C@H]([C@@H](O)[C@@H]1O)[C@@]1(C)CC(=O)C(O)=C(C)[C@@H]1C[C@H]3OC(=O)[C@H](OC(=O)/C=C(\C)C(C)C)[C@@H]24`, the AC50 is 0.0295 µM (active) in test [1], 0.059 µM (active) in test [9], 0.0105 µM (active) in [3] and 0.0525 µM (active) in [5]. Also, the IC50 in test [6] was 5.9 µM (active).

`C/C1=C/C[C@@H](/C(C)=C/c2csc(C)n2)OC(=O)C[C@H](O)C(C)(C)C(=O)[C@H](C)[C@@H](O)[C@@H](C)CCC1`: the AC50 is 0.00296 µM (active) in [1] and 0.00417 µM (active) in test [3].

For `CC(=O)OC[C@H]1O[C@@H]([S-])[C@H](OC(C)=O)[C@@H](OC(C)=O)[C@@H]1OC(C)=O.CC[PH+](CC)CC.[Au]`, the AC50 was 1.05 µM (active) in test [1], 1.66 µM (active) in [9], 1.18 µM (active) in [3] and 1.32 µM (active) in [5]. Besides, in test [6], the IC50 is 2.63 µM (active).

With `COc1ccc(N(C(=O)Oc2c(C)cccc2C)c2ccnc(Nc3ccc(N4CCN(C)CC4)cc3)n2)c(OC)c1`, the concentration at half-maximal activity (AC50) is 10.5 µM (active) in [1], 14.8 µM (active) in test [9], 10.5 µM (active) in [3] and 16.6 µM (active) in test [5]. In addition, in test [4], the call was inactive. In addition, the IC50 in [6] was 20.9 µM (active). In addition, the fold change is 0.826 (inactive) in [11] (stronger effect = lower value, cell number ratio, induced over uninduced) and 0.474 in test [11] (setting [19]). For the same molecule, the values for the cell count in [11] (setting [20]) and in [11] (setting [21]) were 5990 and 7250, respectively. For the same molecule, the z-score in [12] (setting [22]) was 0.0994 (inactive); in [12] (setting [23]) it was -1.32.

Regarding `C[C@]12Cc3cn[nH]c3C[C@@H]1CC[C@@H]1[C@@H]2CC[C@@]2(C)[C@H]1CC[C@]2(C)O`, the parasite load remaining in test [13] was 50.6% (inactive) and 13.2% (inactive). In addition, the viability in test [13] was 69.5% and 91.5%. Further, the fluorescence ratio in test [14] is 0.94 (inactive); in [17], 0.96 (inactive). In addition, the inhibition in test [15] is -1.97% (inactive); in [16] it was -2.76% (inactive). Also, the outcome in test [1], in [8], in test [9], in test [3], in [4] and in test [5] was inactive. In addition, in test [6], the result was inactive. Moreover, the fold change in [11] (stronger effect = lower value) is 0.887 (inactive); in test [11] (setting [19]), 2.02. Further, the cell count in test [11] (setting [20]) amounted to 8690; in test [11] (setting [21]) it was 9800. Besides, the z-score in [12] (setting [22]) is 0.697 (inactive) and -0.417 (inactive); in test [12] (setting [23]), -0.0861 and -1.23; in [18], -0.265 (inactive).

As to `O=C(CBr)N1CC([N+](=O)[O-])([N+](=O)[O-])C1`, the molecule was called inactive in [1], in test [3] and in test [6].

As to `CC(C)(C)c1cc(C=C(C#N)C#N)cc(Br)c1O`, in test [13], the parasite load remaining is 43.4% (inactive). Besides, the viability in test [13] worked out at 165%. Besides, the AC50 in [1] was 20.9 µM (active); in test [9], 18.6 µM (active); in test [3], 23.5 µM (active); in [5] it was 18.6 µM (active). Further, the call in test [6] was inactive. In addition, the fold change in [11] (stronger effect = lower value) is 0.886 (inactive); in test [11] (setting [19]), 1.14. In addition, the cell count in test [11] (setting [20]) stood at 7700; in test [11] (setting [21]), 8690. For the same molecule, the z-score is -0.608 (inactive) in test [12] (setting [22]) and -0.108 in test [12] (setting [23]).

Broadly, the AC50 is the concentration giving half of the maximal activity seen. The term IC50 denotes the concentration needed to halve the response being measured. As a reminder, the viability is a read-out of living cells in per cent, often relative to untreated cells. As usually defined, the inhibition is the drop in the measured response relative to a control, in per cent.

Source of the values: PubChem BioAssay.
